Data published in PubChem BioAssay (NCATS).
Records with an inconclusive call do not appear. The source made the active and inactive calls. Calls follow the shape of the dose curve; as a rule, active = well fitted cell-killing curve with a large enough effect; inconclusive = small, poorly fitted or top-dose-only effect, or effect the other way; inactive = no such curve, though single readings can be large or run the other way.

Assays:
[1] = Quantitative High-Throughput drug screen in 47 multiple myeloma cell lines against the NCATS MIPE library collection: OCIMY1_PLB cell viability assay (AID 1918979); also: nearly all actives have a fitted effect of over 35% in size;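 as to viability: 100% = DMSO-only wells and 0% = cell-free media-only wells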
Outline: (§1)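 qHTS format: cells plated (500/well), pin-dosed with MIPE 4.0 compounds, kept 48 h at 37 °C. Readout was CellTiter-Glo luminescence, median RLU.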

[2] = Quantitative High-Throughput drug screen in 47 multiple myeloma cell lines against the NCATS MIPE library collection: MM1S_ATCC cell viability assay (AID 1918980); also: nearly all actives have a fitted effect of over 45% in size
Outline: as §1

[3] = Quantitative High-Throughput drug screen in 47 multiple myeloma cell lines against the NCATS MIPE library collection: MM1R_ATCC cell viability assay (AID 1918981); also: nearly all actives have a fitted effect of over 35% in size
Outline: as §1

[4] = Quantitative High-Throughput drug screen in 47 multiple myeloma cell lines against the NCATS MIPE library collection: LP1_DSMZ cell viability assay (AID 1918982); also: nearly all actives have a fitted effect of over 35% in size
Outline: as §1

[5] = Quantitative High-Throughput drug screen in 47 multiple myeloma cell lines against the NCATS MIPE library collection: KMS28PE_JCRB cell viability assay (AID 1918983); also: nearly all actives have a fitted effect of over 35% in size
Outline: as §1

[6] = Quantitative High-Throughput drug screen in 47 multiple myeloma cell lines against the NCATS MIPE library collection: L363_DSMZ cell viability assay (AID 1918984); also: nearly all actives have a fitted effect of over 40% in size
Outline: as §1

[7] = Quantitative High-Throughput drug screen in 47 multiple myeloma cell lines against the NCATS MIPE library collection: KMS34_JCRB cell viability assay (AID 1918985); also: nearly all actives have a fitted effect of over 40% in size
Outline: as §1

[8] = Quantitative High-Throughput drug screen in 47 multiple myeloma cell lines against the NCATS MIPE library collection: OPM1_PLB cell viability assay (AID 1918989); also: nearly all actives have a fitted effect of over 40% in size
Outline: as §1

[9] = Quantitative High-Throughput drug screen in 47 multiple myeloma cell lines against the NCATS MIPE library collection: SKMM1_PLB cell viability assay (AID 1919863); conditions: SKMM1 myeloma viability, CellTiter-Glo ATP, 48 h; viability: active compounds read low; also: nearly all actives have a fitted effect of over 35% in size
Outline: as §1

[10] = Quantitative High-Throughput drug screen in 47 multiple myeloma cell lines against the NCATS MIPE library collection: U266_ATCC cell viability assay (AID 1919864); also: nearly all actives have a fitted effect of over 35% in size;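 as to viability (% of DMSO control): 0% = media-only wells without cells and 100% = DMSO-only wells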
Outline: as §1

[11] = Quantitative High-Throughput drug screen in 47 multiple myeloma cell lines against the NCATS MIPE library collection: XG6_PLB cell viability assay (AID 1919865); also: nearly all actives have a fitted effect of over 40% in size
Outline: as §1

[12] = Quantitative High-Throughput drug screen in 47 multiple myeloma cell lines against the NCATS MIPE library collection: XG1_PLB cell viability assay (AID 1919866); also: nearly all actives have a fitted effect of over 35% in size
Outline: as §1

[13] = Quantitative High-Throughput drug screen in 47 multiple myeloma cell lines against the NCATS MIPE library collection: VP6_DJ cell viability assay (AID 1919867); also: nearly all actives have a fitted effect of over 40% in size;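 as to viability (% of DMSO): 100% = DMSO-only wells and 0% = wells with media alone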
Outline: as §1

[14] = Quantitative High-Throughput drug screen in 47 multiple myeloma cell lines against the NCATS MIPE library collection: UTMC2_PLB cell viability assay (AID 1919868); conditions: CellTiter-Glo ATP luminescence, 48 h; viability (% of DMSO control): at 45.8 µM (top of the series); also: nearly all actives have a fitted effect of over 55% in size;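 as to viability (% of DMSO control): 100% = DMSO-only wells and 0% = media-only wells without cells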
Outline: as §1

[15] = Quantitative High-Throughput drug screen in 47 multiple myeloma cell lines against the NCATS MIPE library collection: PE2_PLB cell viability assay (AID 1919869); also: nearly all actives have a fitted effect of over 35% in size
Outline: as §1

[16] = Quantitative High-Throughput drug screen in 47 multiple myeloma cell lines against the NCATS MIPE library collection: PCM6_Riken cell viability assay (AID 1919870); also: nearly all actives have a fitted effect of over 30% in size
Outline: as §1

[17] = Quantitative High-Throughput drug screen in 47 multiple myeloma cell lines against the NCATS MIPE library collection: RPMI8226_ATCC cell viability assay (AID 1919871); also: nearly all actives have a fitted effect of over 30% in size
Outline: as §1

[18] = Quantitative High-Throughput drug screen in 47 multiple myeloma cell lines against the NCATS MIPE library collection: OPM2_DSMZ cell viability assay (AID 1919872); also: nearly all actives have a fitted effect of over 30% in size
Outline: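 qHTS of the MIPE 4.0 collection: 500 myeloma cells/well, 48 h drug exposure at 37C in 5% CO2, then CellTiter-Glo for 5 min at room temperature before luminescence reading.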

[19] = Quantitative High-Throughput drug screen in 47 multiple myeloma cell lines against the NCATS MIPE library collection: OCIMY5_PLB cell viability assay (AID 1918988); also: nearly all actives have a fitted effect of over 65% in size
Outline: as §1

[20] = Quantitative High-Throughput drug screen in 47 multiple myeloma cell lines against the NCATS MIPE library collection: OCIMY7_PLB cell viability assay (AID 1918987); conditions: OCI-MY7 myeloma viability, CellTiter-Glo ATP, 48 h; viability (% of DMSO): at 45.8 µM (top of the series); also: nearly all actives have a fitted effect of over 65% in size
Outline: as §1
Potency is read from the fitted curve at half-maximal effect.

C=CC(=O)Nc1ccc2ncnc(Nc3ccc(OCc4cccc(F)c4)c(Cl)c3)c2c1
active: Potency [1] 14.8 µM | Potency [2] 1.66 µM | Potency [3] 8.33 µM | Potency [4] 5.9 µM | Potency [5] 2.64 µM | Potency [6] 0.0296 µM | Potency [7] 0.332 µM | Potency [8] 0.209 µM | Potency [9] 6.62 µM | Potency [10] 14.8 µM | Potency [11] 0.0148 µM | Potency [12] 0.0662 µM | Potency [13] 0.264 µM | Potency [14] 0.743 µM | Potency [15] 0.59 µM | Potency [16] 1.66 µM | Potency [17] 9.35 µM | Potency [18] 1.05 µM

O=C(C=Cc1ccc(CN(CCO)CCc2c[nH]c3ccccc23)cc1)NO
active: Potency [1] 0.296 µM | Potency [2] 0.105 µM | Potency [3] 0.059 µM | Potency [4] 0.148 µM | Potency [5] 0.132 µM | Potency [6] 0.059 µM | Potency [7] 0.105 µM | Potency [19] 0.0662 µM | Potency [8] 0.0662 µM | Potency [9] 0.187 µM | Potency [10] 0.264 µM | Potency [11] 0.235 µM | Potency [12] 0.166 µM | Potency [13] 0.059 µM | Potency [15] 0.166 µM | Potency [16] 0.132 µM | Potency [17] 0.235 µM | Potency [18] 0.209 µM

Cn1cc(CNCC2CCN(c3ncc(C(=O)NO)cn3)CC2)c2ccccc21
active: Potency [1] 0.105 µM | Potency [2] 0.0166 µM | Potency [3] 0.0148 µM | Potency [4] 0.0418 µM | Potency [5] 0.0296 µM | Potency [6] 0.0264 µM | Potency [7] 0.0187 µM | Potency [20] 0.0332 µM | Potency [19] 0.0166 µM | Potency [8] 0.0118 µM | Potency [9] 0.059 µM | Potency [10] 0.0372 µM | Potency [11] 0.0833 µM | Potency [13] 0.0132 µM | Potency [15] 0.118 µM | Potency [16] 0.0372 µM | Potency [17] 0.0662 µM

OCCNC1CCCc2c1[nH]c1ccc(-c3ccccc3)cc21 (configuration not stated)
active: Potency [1] 26.4 µM | Potency [2] 20.9 µM | Potency [3] 20.9 µM | Potency [4] 23.5 µM | Potency [5] 23.5 µM | Potency [6] 9.35 µM | Potency [20] 20.9 µM | Potency [19] 18.7 µM | Potency [8] 8.33 µM | Potency [9] 26.4 µM | Potency [10] 20.9 µM | Potency [11] 26.4 µM | Potency [13] 8.33 µM | Potency [15] 14.8 µM | Potency [16] 11.8 µM | Potency [17] 26.4 µM

CCCCCCCCc1ccc(CCC(N)(CO)CO)cc1
active: Potency [1] 23.5 µM | Potency [2] 7.43 µM | Potency [3] 9.35 µM | Potency [4] 13.2 µM | Potency [5] 18.7 µM | Potency [6] 4.18 µM | Potency [7] 14.8 µM | Potency [20] 11.8 µM | Potency [19] 14.8 µM | Potency [8] 4.69 µM | Potency [10] 16.6 µM | Potency [11] 3.32 µM | Potency [12] 4.18 µM | Potency [13] 4.69 µM | Potency [14] 9.35 µM | Potency [15] 8.33 µM | Potency [16] 3.72 µM | Potency [17] 9.35 µM | Potency [18] 16.6 µM

COc1cc(C)c(Sc2cnc(NC(=O)c3ccc(CNC(C)C(C)(C)C)cc3)s2)cc1C(=O)N1CCN(C(C)=O)CC1 (configuration not stated)
active: Potency [1] 14.8 µM | Potency [2] 4.18 µM | Potency [3] 5.9 µM | Potency [4] 16.6 µM | Potency [5] 9.35 µM | Potency [6] 2.96 µM | Potency [7] 14.8 µM | Potency [20] 3.32 µM | Potency [8] 16.6 µM | Potency [9] 20.9 µM | Potency [10] 14.8 µM | Potency [11] 14.8 µM | Potency [12] 16.6 µM | Potency [13] 8.33 µM | Potency [15] 14.8 µM | Potency [16] 18.7 µM | Potency [17] 16.6 µM | Potency [18] 20.9 µM

COc1cc(C)c(C=CC(C)=CC=CC(C)=CC(=O)O)c(C)c1C
active: Potency [17] 1.48 µM
inactive: Potency [1] | Potency [2] | Potency [3] | Potency [4] | Potency [5] | Potency [6] | viability [9] 132% | Potency [10] | Potency [11] | Potency [12] | Potency [18]

CCOC(=O)[C@H](CCc1ccccc1)N[C@@H](C)C(=O)N1[C@@H](C(=O)O)C[C@H]2CCC[C@@H]21
active: Potency [1] 26.4 µM | Potency [2] 2.64 µM | Potency [3] 16.6 µM | Potency [4] 20.9 µM | Potency [5] 23.5 µM | Potency [6] 7.43 µM | Potency [7] 26.4 µM | Potency [19] 14.8 µM | Potency [8] 5.26 µM | Potency [10] 8.33 µM | Potency [11] 7.43 µM | Potency [12] 7.43 µM | Potency [13] 6.62 µM | Potency [15] 8.33 µM | Potency [16] 8.33 µM | Potency [17] 20.9 µM | Potency [18] 26.4 µM

CC(=O)O[C@@]12CO[C@H]1C[C@H](O)[C@@]1(C)C(=O)[C@H](O)C3=C(C)[C@@H](OC(=O)C(O)[C@@H](NC(=O)OC(C)(C)C)c4ccccc4)C[C@@](O)([C@@H](OC(=O)c4ccccc4)[C@@H]21)C3(C)C (some centres not stated)
inactive: Potency [1] | Potency [2] | Potency [3] | Potency [4] | Potency [5] | Potency [6] | Potency [7] | Potency [20] | Potency [19] | Potency [8] | viability [9] 60% | Potency [11] | Potency [13] | Potency [14] | Potency [15] | Potency [16] | Potency [18]
